Data on 10 compounds can be found in ChEMBL document CHEMBL3988442, “University of Dundee, Small-Polar-MMV Screening Library” (2021).

For some assays here: Results with a measured potency or affinity are listed apart.

Set-up in all cases: scale not given: direction of the effect not stated beside the values
Assay [1] has as its target Protein translocase subunit SecA (Escherichia coli (strain K12)) (UniProt P10408). In words: Assay to Identify E. coli SecA ATPase Inhibitors. The class given is functional. Particulars: 30 µM.
The target of assay [2] is T1, Ubiquitin-activating enzyme e1, putative (Leishmania donovani (strain BPK282A1)) (UniProt E9BSI1).
T1 sequence (whole entry): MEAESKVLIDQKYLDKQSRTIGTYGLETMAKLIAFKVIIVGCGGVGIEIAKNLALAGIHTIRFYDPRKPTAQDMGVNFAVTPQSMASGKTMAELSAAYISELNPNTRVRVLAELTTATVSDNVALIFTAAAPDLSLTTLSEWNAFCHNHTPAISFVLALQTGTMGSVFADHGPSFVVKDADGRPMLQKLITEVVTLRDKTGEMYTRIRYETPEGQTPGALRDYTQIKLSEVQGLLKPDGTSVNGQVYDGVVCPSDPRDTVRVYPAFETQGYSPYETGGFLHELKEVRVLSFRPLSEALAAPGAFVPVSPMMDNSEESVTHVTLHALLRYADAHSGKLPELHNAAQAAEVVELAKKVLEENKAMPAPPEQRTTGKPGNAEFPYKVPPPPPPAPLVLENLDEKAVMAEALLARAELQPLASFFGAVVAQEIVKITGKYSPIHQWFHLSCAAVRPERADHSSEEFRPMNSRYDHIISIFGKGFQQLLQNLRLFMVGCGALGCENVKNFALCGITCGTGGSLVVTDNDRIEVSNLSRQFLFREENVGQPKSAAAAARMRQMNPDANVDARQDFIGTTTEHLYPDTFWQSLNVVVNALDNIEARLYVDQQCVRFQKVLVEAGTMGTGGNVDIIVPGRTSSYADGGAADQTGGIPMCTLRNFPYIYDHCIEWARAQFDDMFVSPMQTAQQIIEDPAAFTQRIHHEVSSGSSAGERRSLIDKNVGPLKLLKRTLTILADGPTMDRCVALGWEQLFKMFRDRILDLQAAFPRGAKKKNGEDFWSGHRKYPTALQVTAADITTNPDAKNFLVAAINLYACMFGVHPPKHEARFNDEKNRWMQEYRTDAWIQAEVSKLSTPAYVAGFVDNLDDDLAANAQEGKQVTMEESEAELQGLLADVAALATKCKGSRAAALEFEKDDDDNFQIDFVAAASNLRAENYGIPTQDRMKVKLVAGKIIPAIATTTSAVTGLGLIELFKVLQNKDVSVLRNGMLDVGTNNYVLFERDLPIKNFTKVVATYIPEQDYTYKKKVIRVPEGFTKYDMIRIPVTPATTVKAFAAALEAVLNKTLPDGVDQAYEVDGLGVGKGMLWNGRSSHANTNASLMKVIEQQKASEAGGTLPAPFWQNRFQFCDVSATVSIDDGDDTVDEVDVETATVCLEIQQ
Description: Leishmania donovani Ubiquitin Activating Enzyme (LdE1). The class given is functional. The conditions noted are these: 30 µM.

Assay [3] deals with AMP-activated protein kinase, AMPK (Homo sapiens) (UniProt P54646+O43741+P54619+Q9UGJ0+Q9Y478+Q13131+Q9UGI9). Description: AMP-dependent Kinase enzyme assay. An in vitro enzyme assay that detects ADP turnover that is directly proportional to AMPK activity. This uses naive AMPK that is activated during the assay with MK-8722. Type of assay: functional. Particulars: 30 µM.
Assay [4] concerns the target Sialic acid-binding Ig-like lectin 9 (Homo sapiens) (UniProt Q9Y336). In words: Hs-Siglec9 ALPHAscreen SOP 20170721. The conditions noted are these: 10 µM. Background: In Alpha technology, singlet oxygen from a donor bead excites a nearby acceptor bead.
The next assay concerns Trypanosoma cruzi. Description: Trypanosoma cruzi phosphomannomutase and mannose-1-phosphate guanylyltransferase assay. Type of assay: functional. Particulars: 10 µM.
The target of assay [5] is T2, Arginase-2, mitochondrial (Homo sapiens) (UniProt P78540).
T2 sequence (whole entry): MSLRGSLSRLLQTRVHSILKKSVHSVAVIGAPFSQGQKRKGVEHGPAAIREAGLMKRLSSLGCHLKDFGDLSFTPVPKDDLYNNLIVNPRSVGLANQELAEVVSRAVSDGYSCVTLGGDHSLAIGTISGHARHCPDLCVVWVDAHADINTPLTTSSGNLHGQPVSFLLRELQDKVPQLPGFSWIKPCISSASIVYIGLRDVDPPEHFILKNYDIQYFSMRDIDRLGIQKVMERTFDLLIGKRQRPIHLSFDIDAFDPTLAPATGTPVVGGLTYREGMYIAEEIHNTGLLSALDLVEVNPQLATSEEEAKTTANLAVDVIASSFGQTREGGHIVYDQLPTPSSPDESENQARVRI
In words: in vitro enzyme assay to detect the production of urea directly proportional to the activity of Arginase II. Note: in the data most compounds retested in dose-response had high values. The class given is functional. Particulars: 33.3 µM.

In assay [6] the target is T3, Proteasome subunit beta (Trypanosoma cruzi) (UniProt O96673).
T3 sequence (whole entry): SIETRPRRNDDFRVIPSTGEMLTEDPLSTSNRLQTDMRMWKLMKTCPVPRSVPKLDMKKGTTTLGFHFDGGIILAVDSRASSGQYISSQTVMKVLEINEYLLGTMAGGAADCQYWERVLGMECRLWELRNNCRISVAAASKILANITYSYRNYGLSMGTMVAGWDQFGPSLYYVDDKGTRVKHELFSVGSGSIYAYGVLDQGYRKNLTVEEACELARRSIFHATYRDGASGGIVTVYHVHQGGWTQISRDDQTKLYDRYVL
Description: Trypanosoma cruzi proteasome chymotrypsin-like activity (TcProtChymo) assay. Note: in the data most compounds retested in dose-response had high values. The conditions noted are these: 9.37 µM. Type of assay: functional.

The species named for the next assay is Homo sapiens. In words: To identify inhibition of the IFN signalling (Jak-Stat) pathway via expression of an eGFP reporter gene under the control of an IFN-stimulated response element (ISRE) containing MxA promoter. The class given is functional. Particulars: 30 µM. For orientation: Reporter assays use an easily measured gene product as a stand-in for the process of interest.

The target of assay [7] is T4, Tyrosyl-tRNA synthetase, putative (Trypanosoma cruzi (strain CL Brener)) (UniProt Q4DSP6).
T4 sequence (whole entry): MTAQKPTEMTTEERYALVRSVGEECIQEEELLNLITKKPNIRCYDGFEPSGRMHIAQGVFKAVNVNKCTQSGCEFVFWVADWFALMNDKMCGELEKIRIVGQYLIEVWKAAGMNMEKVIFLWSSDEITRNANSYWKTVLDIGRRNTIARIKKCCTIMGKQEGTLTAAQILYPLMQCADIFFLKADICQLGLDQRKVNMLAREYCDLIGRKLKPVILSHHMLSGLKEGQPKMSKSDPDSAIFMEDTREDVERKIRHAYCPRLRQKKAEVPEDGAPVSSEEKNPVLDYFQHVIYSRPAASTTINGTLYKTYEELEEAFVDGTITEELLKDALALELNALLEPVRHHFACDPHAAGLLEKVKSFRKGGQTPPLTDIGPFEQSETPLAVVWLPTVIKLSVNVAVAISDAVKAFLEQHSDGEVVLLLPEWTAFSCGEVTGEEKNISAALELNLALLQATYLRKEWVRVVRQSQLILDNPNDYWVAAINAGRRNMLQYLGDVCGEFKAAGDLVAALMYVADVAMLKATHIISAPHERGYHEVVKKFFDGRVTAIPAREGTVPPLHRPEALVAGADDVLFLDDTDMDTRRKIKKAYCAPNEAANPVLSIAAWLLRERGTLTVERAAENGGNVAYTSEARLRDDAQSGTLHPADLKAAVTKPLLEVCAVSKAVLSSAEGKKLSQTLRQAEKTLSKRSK
In words: Trypanosoma cruzi tyrosyl tRNA synthetase (TcYRS) _High Tyrosine SOP. Note: in the data most compounds retested in dose-response had high values. Particulars: 30 µM. Type of assay: functional.

The target in assay [8] is T4, Tyrosyl-tRNA synthetase, putative (Trypanosoma cruzi (strain CL Brener)). In words: Trypanosoma cruzi tyrosyl tRNA synthetase (TcYRS) SOP. The class given is functional. The conditions noted are these: 30 µM.
For assay [9], the target named is Chromo domain-containing protein 1 (Saccharomyces cerevisiae (strain ATCC 204508 / S288c) (Baker's yeast)) (UniProt P32657). In words: ScCHD-1 Enzyme Inhibition Assay. Note: in the data most compounds retested in dose-response had high values. Particulars: 30 µM. Type of assay: functional.
Chain of Chromo domain-containing protein 1 (Saccharomyces cerevisiae (strain ATCC 204508 / S288c) (Baker's yeast)) (P32657 whole entry, the tested form may be a part): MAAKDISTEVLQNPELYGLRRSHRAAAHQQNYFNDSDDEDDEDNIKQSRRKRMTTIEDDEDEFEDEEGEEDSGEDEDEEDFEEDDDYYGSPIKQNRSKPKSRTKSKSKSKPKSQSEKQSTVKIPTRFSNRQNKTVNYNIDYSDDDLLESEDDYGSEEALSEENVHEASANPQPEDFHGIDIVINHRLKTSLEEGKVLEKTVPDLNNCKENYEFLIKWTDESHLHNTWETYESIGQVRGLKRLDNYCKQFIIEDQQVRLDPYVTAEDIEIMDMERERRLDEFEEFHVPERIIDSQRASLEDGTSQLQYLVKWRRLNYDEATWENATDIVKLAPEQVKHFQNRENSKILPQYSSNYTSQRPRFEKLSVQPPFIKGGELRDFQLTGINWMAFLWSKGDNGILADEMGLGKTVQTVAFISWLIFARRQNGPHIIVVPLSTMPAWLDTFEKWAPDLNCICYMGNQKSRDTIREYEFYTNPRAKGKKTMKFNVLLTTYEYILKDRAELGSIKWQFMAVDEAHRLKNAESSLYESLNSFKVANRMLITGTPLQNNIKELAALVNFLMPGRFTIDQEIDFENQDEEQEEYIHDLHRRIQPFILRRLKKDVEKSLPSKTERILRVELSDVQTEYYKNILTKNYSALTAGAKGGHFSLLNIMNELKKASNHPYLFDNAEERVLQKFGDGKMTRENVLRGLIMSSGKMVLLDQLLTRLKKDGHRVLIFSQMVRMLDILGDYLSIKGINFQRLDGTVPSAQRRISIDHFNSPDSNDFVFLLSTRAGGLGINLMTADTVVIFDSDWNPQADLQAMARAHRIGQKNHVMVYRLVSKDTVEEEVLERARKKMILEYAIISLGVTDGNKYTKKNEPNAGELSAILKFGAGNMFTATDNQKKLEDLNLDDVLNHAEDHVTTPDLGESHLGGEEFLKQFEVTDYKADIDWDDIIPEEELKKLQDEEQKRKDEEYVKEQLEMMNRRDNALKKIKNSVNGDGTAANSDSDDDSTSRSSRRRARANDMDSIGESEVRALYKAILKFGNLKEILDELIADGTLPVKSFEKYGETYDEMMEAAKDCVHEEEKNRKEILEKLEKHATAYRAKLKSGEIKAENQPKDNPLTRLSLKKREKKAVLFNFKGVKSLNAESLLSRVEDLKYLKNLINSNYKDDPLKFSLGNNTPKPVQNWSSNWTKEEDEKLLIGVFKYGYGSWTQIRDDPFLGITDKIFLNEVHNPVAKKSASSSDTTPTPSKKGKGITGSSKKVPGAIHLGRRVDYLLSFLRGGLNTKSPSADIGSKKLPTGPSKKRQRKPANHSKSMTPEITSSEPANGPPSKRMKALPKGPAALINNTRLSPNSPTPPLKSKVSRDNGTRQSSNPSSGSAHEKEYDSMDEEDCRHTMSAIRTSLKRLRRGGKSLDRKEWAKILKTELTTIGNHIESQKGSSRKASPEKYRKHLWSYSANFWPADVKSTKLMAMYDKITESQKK

Chain of Sialic acid-binding Ig-like lectin 9 (Homo sapiens) (Q9Y336 whole entry): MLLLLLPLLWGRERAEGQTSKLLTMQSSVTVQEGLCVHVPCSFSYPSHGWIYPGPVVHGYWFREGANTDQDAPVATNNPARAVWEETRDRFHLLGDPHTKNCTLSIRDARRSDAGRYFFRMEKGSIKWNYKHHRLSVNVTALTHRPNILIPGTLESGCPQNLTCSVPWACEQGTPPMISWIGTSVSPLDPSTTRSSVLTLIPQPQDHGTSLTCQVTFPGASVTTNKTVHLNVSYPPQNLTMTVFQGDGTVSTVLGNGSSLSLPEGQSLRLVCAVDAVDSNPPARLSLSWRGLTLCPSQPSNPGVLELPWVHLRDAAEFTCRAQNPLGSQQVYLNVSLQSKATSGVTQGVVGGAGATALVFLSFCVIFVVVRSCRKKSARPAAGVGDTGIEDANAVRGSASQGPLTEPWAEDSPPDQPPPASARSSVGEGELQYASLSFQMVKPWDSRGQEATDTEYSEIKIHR
Chain of Protein translocase subunit SecA (Escherichia coli (strain K12)) (P10408 whole entry): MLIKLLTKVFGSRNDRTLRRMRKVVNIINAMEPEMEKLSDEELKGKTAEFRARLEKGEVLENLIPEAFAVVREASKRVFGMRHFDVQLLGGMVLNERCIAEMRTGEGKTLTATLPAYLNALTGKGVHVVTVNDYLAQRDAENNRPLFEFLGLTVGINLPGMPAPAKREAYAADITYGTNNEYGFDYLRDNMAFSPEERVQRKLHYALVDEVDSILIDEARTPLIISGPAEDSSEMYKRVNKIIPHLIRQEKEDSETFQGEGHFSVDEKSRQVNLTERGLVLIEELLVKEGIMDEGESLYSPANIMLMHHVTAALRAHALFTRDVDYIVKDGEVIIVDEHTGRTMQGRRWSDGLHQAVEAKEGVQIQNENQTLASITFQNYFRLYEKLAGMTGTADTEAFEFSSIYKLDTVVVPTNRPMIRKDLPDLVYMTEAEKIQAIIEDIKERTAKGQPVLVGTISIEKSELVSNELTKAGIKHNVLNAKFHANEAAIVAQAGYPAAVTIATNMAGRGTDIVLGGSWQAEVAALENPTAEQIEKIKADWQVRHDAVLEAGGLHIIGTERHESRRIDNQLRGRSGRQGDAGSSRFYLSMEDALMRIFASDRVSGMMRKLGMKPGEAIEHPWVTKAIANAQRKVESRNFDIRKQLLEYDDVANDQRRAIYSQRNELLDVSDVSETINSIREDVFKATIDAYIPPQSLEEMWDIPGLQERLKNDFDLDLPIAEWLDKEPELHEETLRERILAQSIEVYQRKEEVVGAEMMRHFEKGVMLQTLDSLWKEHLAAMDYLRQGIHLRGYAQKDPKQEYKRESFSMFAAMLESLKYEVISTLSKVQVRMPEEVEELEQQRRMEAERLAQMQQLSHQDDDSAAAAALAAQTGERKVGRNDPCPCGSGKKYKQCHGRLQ

Take `CC(O)CN1CCN(C(=O)c2ccn(-c3cccc(Cl)c3)n2)CC1` (stereo not given): the Percent Effect in assay [1] was -5.56%; in [2], -2.6%; in assay [3], 12.7%; in assay [4], -7.86%; in the assay with Trypanosoma cruzi, -6.93%; in [5] it was 1.07%. In addition, the Percent Effect is 1.18% in assay [6]; 26.4% in the assay listed under Homo sapiens; -1.94% in assay [7]; -9.76% in assay [8]; -1.68% in assay [9].

With `CC(NC(=O)NCCCN(C)C)c1ccc2c(c1)CCC(=O)N2` (stereo not given), the Percent Effect in assay [1] was -3.72%; in [2], 13%; in assay [3], 0.292%; in assay [4] it was -0.949%; in the assay with Trypanosoma cruzi, 10.1%; in assay [5] it was -6.05%. In addition, the Percent Effect in assay [6] was 15%; in the assay listed under Homo sapiens it was -16.2%; in assay [7], 8.74%; in assay [8], 21.9%; in assay [9] it was -6.2%.

On to `Cc1cc(NC(=O)C(c2cccc(F)c2)N2CCOCC2)ccn1` (stereo not given), for which the Percent Effect in assay [1] was -4.97%; in assay [2], 10.5%; in assay [3] it was 2.55%; in assay [4] it was 5.76%; in the assay on Trypanosoma cruzi, 1.66%; in assay [5], -9.47%. The Percent Effect in [6] is 10.6%; in the assay filed under Homo sapiens it was 3.19%; in [7], 2.13%; in [8] it was 7.79%; in [9] it was -7.19%.

Consider `CC(C)(C)c1nnc(CN2CCCC2c2noc(C3CC3)n2)o1` (stereo not given), for which the Percent Effect in assay [1] is 0.285%; in [2] it was 8.11%; in assay [3], 0.0576%; in assay [4] it was -0.506%; in the assay on Trypanosoma cruzi, 2.32%; in assay [5], -0.554%. In addition, the Percent Effect was 8.08% in assay [6]; -8.49% in the assay listed under Homo sapiens; 10.9% in assay [7]; 28.1% in assay [8]; -6.45% in assay [9].

In the case of `CC(C)Cc1noc(CN2CCN(CCOc3ccc(Cl)cc3)CC2)n1`, the Percent Effect was -5.56% in assay [1]; 21.1% in [2]; -0.366% in assay [3]; 9.07% in [4]; 5.08% in the assay on Trypanosoma cruzi; -3.83% in [5]. Besides, the Percent Effect is 14.7% in [6]; 32.7% in the assay listed under Homo sapiens; 5.39% in [7]; 19.5% in assay [8]; -8.42% in [9].

As for `Cc1nnc(NC(=O)CN(C)CC2CCCN2c2cccnn2)s1` (stereo not given), the Percent Effect in assay [1] was -6.6%; in assay [2], -2.7%; in assay [3], -10.9%; in assay [4] it was 17.7%; in the assay with Trypanosoma cruzi, -1.56%; in assay [5] it was -1.67%. Further, the Percent Effect worked out at 17.3% in [6]; 17.7% in the assay filed under Homo sapiens; 5.94% in assay [7]; 1.22% in [8]; 0.656% in assay [9].

For the compound `CCc1nnc(CNCC2CCCN2c2cccnn2)o1` (stereo not given), the Percent Effect in assay [1] is -2.1%; in [2] it was 0%; in assay [3], 0.161%; in assay [4], 4.6%; with Trypanosoma cruzi, 2.78%; in [5], -2.4%. For the same compound, the Percent Effect in assay [6] is 5.57%; in the assay filed under Homo sapiens it was 3.42%; in [7] it was 8.33%; in assay [8] it was 11.1%; in assay [9] it was -4.05%.

As to `COCC1c2c(cnn2CC2CC2)CCN1Cc1cccs1` (stereo not given), the Percent Effect in assay [1] was -0.701%; in assay [2], -5.33%; in [3], 6.98%; in [4], 7.58%; in the assay on Trypanosoma cruzi it was -2.51%; in assay [5] it was -9.5%. For the same compound, the Percent Effect in assay [6] is 10.1%; in the assay listed under Homo sapiens, -16.5%; in assay [7] it was 3.12%; in [8], -2.5%; in assay [9] it was -3.74%.

Turning to `CC(C)c1nc2c(n1C)CCN(CC(=O)Nc1ccc(Cl)cn1)C2`, the Percent Effect in [1] was -1.64%; in [2] it was 15.6%; in assay [3], 1.07%; in assay [4], 6.83%; with Trypanosoma cruzi, 0.686%; in [5], -2.32%. Moreover, the Percent Effect in assay [6] was 19.8%; in the assay filed under Homo sapiens it was 6.83%; in assay [7], 4.76%; in [8], 21.2%; in assay [9], -21.7%.

Regarding `Cc1cn2nc(N3CCCN(Cc4noc(C)n4)CC3)sc2n1`, the Percent Effect in [1] is -4%; in assay [2], 11.4%; in assay [3], 7.75%; in assay [4], 2.12%; in the assay with Trypanosoma cruzi, -2.97%; in assay [5] it was 1.94%. For the same compound, the Percent Effect in assay [6] was 13.4%; in the assay listed under Homo sapiens, 0.85%; in assay [7], 7.29%; in [8], 12.7%; in assay [9] it was -14.4%.
